# Screening results from PubChem BioAssay.
# Ecoli WT expand: blocks growth of wild type E. coli BW25113 | OD600 absorbance | growth inhibition, % at 100 µM | actives 0.15% (n = 98,000);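 active = growth inhibition above about 50% at one test dose, limit read from the data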;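 note: growth measured after 20 h incubation at 37 °C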
# Cav3 T inh: blocks human Cav3.2 T-type calcium channel. actives 4% (n = 100,000). Cav3.2-expressing cells, Fluo-4 calcium fluorescence FDSS; hits give low values. B-score at 10 µM;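 active = single-dose well whose peak fluorescence ratio is a statistical outlier from its plate by either plate-standardised score or position-corrected B-score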
# Mac1 fbg enh: enhancers of human CD11b/CD18 binding to fibrinogen; P05107+P11215; K562 CD11b/CD18 adhesion to fibrinogen, ATPlite luminescence; activation, % at 10 µM; actives 0.07% (n = 93,000);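 active = 10 µM primary screen giving 50% or more activity, confirmed by 40% or more on retest at that dose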
# CD11b adhes inh: CD11b/CD18-fibrinogen binding inhibition; actives 0.54% (n = 93,000); inhibition, % at 10 µM; K562 CD11b/CD18 adhesion to fibrinogen, ATPlite luminescence; Mn2+ added to activate the integrin;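 active = primary inhibition of 50% or more at 10 µM, then 40% or more on retest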
# * = called active by the depositor; · = not tested or not shown. The full list was thinned out, with hits kept by preference.
SMILES,Ecoli WT expand,Cav3 T inh,Mac1 fbg enh,CD11b adhes inh
Cn1c(CSc2nnc(SCc3ccccc3)s2)nc2ccccc21,-21.0,-4.35*,-1.4,16.8
Cc1ccc(C)c2[nH]c(=O)c(CN(Cc3ccco3)C(=O)Nc3ccccc3)cc12,-9.0,-5.97*,0.2,-13.5
O=C(Nc1nc2ccccc2[nH]1)C12CC3CC(CC(C3)C1)C2,-5.0,-0.359,-3.4,4.3
CCN(CC)c1ccc2cc(C(C)=O)c(=O)oc2c1,2.0,-10.3*,-0.8,3.2
O=C(CSc1nnc(CNc2ccc(F)cc2)o1)N1CCCc2ccccc21,-1.0,-5.27*,-2.2,-5.0
CCN1c2cccc3cccc(c23)S1(=O)=O,-2.0,·,-2.2,-5.5
CCN1C(=O)/C(=C2\C=Cc3ccccc3N2CC)SC1=S,-19.0,0.363,·,·
CCOC(=O)c1cnc(-n2nc(C)cc2C)nc1NC(C)c1ccccc1 (centres undefined),-6.0,-8.81*,·,·
CCn1cc(C(=O)NC2CCC(C)CC2)c(=O)c2cc(S(=O)(=O)N3CCCCC3)ccc21 (centres undefined),-10.0,-7.18*,-2.9,2.4
N=c1n(CCN2CCCCC2)c2ccccc2n1CC(O)c1cccc(Br)c1 (centres undefined),18.0,-1.31,4.1,4.5
Cc1cccc(-c2noc(CN(C(=O)c3ccc4c(c3)OCO4)C(C)C)n2)c1,0.0,-5.14*,3.4,12.1
O=C(CN1CCC(Cc2ccccc2)CC1)Nc1ccc2c(c1)OCCO2,4.0,-4.07*,4.5,-1.2
c1coc(CNc2ncnc3nc[nH]c23)c1,7.0,0.304,-2.9,-0.7
O=C(NC(=S)N1CCc2ccccc21)c1ccccc1Br,·,·,1.2,2.4
COc1ccc(C2SCCN2S(=O)(=O)c2ccc(NC(C)=O)cc2)cc1 (centres undefined),-2.0,-0.392,-5.3,8.7
Nc1c(C(=O)NCc2ccccc2)nnn1Cc1ccc(F)cc1,1.0,-0.438,-2.3,5.1
Cc1c(CCCC(=O)O)sc(N)c1C(=O)c1cccc(C(F)(F)F)c1,·,-0.876,·,·
COc1cccc(CNC(=O)c2cc3oc4ccccc4c3n2C)c1OC,-6.0,0.298,0.1,-20.7
CCOC(=O)c1sc(NC(=O)Cn2nnc3sc4c(c3c2=O)CCCC4)nc1C,-13.0,-4.6*,·,·
CCOc1ccccc1C(=O)N(Cc1ccccc1)Cc1cc2cc3c(cc2[nH]c1=O)OCCO3,·,0.0801,·,·
O=C(CSCc1ccccc1)Nc1cccc(C(=O)Nc2ccccc2C(=O)O)c1,-1.0,-4.01,·,·
N#C/C(=C/c1ccc(N2CCCCCC2)o1)c1cccc(F)c1,-2.0,-4.27*,5.5,21.5
CCCCN1C(=O)/C(=C/C=C2\N(C)c3ccccc3C2(C)C)SC1=S,0.0,-4.66*,-3.6,15.9
COCCNc1nc(-c2cc(C(=O)Nc3ccccc3)on2)cc(C(C)C)n1,·,-2.27,·,·
CCN(CC)CCn1c(O)c(N=O)c2ccccc21,1.0,0.0904,-3.4,0.2
SMILES,Ecoli WT expand,Cav3 T inh,Mac1 fbg enh,CD11b adhes inh
CCOCCCn1c(=NC(=O)c2cccnc2)c(C(=O)OCC)cc2c(=O)n3ccccc3nc21,3.0,4.21*,2.3,-20.5
Cc1cccc(C)c1N(CC(=O)Nc1cc(Cl)ccc1Oc1ccccc1)S(C)(=O)=O,-13.0,-5.64*,-0.9,-4.7
COCCN(C(=O)CNC(=O)c1ccco1)C(C(=O)NC1CCCC1)c1cccs1 (centres undefined),·,-0.268,·,·
O=S(=O)(c1ccccc1)c1nc(Nc2ccccc2N2CCOCC2)sc1Cl,-18.0,-5.32*,-0.2,-3.0
Cc1cc(C)n(CC(=O)NCc2cc(-c3nn(C)c(=O)c4ccccc34)ccc2C)n1,-11.0,3.38,-4.3,-6.6
Cn1cc(C(=O)c2ccc(Cl)cc2Cl)cc1C(=O)N/N=C(\N)COc1ccccc1,-6.0,-6.6*,-5.0,-8.7
O=C(NCCc1ccccc1)[C@@H]1CC=C[C@@H]2CCN(Cc3ccccc3)C(=O)[C@@H]21,·,-0.841,·,·
Cc1sc(NC(=O)C2CCCCC2C(=O)O)c(C(N)=O)c1-c1ccccc1 (centres undefined),-2.0,0.718,·,·
COc1ccc(OCC(=O)N2CCN(c3nnc(-c4ccccc4)c4ccccc34)CC2)cc1,-11.0,-5.84*,3.1,-3.1
Cc1ccc(-n2c(C)nc3c(cnn3-c3ccc(F)cc3)c2=O)cc1,2.0,·,·,·
O=C(Cn1cc(C(=O)c2cccs2)c2ccccc21)NC1CCCCC1,-9.0,-1.09,-0.3,2.6
Cc1ccc(F)c([C@H]2C3C=CCC(c4ccccc4)C3C(=O)N2Cc2ccccc2)c1 (some centres undefined),·,-1.54,·,·
Cc1sc(NC(=O)C2CCCCC2C(=O)O)c(C(N)=O)c1C (centres undefined),5.0,-4.15*,0.8,-3.4
Cc1cccc(C)c1NC(=O)c1ccc(-c2ccc(Cl)cc2Cl)o1,-4.0,-4.82*,-3.3,10.7
CC(C)(C)c1cc(C(c2cccnc2)N2CCN(CCO)CC2)cc(C(C)(C)C)c1O (centres undefined),5.0,0.976,-5.7,52.3*
CC(C)N=c1cc2n(-c3ccc(Cl)cc3)c3ccccc3nc-2cc1Nc1ccc(Cl)cc1,·,-3.9*,·,·
Cc1cccnc1NC(=O)COc1ccc2oc3c(c2c1)CCCC3,1.0,-5.64*,·,·
CCCCC(=O)Nc1cccc(NC(=O)c2ccccc2Br)c1,8.0,0.448,0.5,-29.9
CC(=O)Nc1ccc(S(=O)(=O)Nc2nc3ccccc3nc2N2CCCCCC2)cc1,0.0,-3.3,·,·
OC(CCCCN1CCCCC1)c1ccccc1 (centres undefined),1.0,-0.0367,3.4,-13.2
C=CCNc1ncnc2c1[nH]c1ccc(Cl)cc12,73.0*,0.56,-4.8,86.9*
O=C(c1cc2ccccc2oc1=O)N(Cc1cccs1)Cc1ccccc1Cl,·,-7.12*,·,·
Cc1ccc(NC(NC(=O)c2cccs2)C(Cl)(Cl)Cl)cc1 (centres undefined),-3.0,-1.1,·,·
O=C(CSc1nnc(COc2ccccc2)n1-c1ccccc1)c1cccs1,-24.0,-6.9*,-2.4,-8.9
COc1ccc(S(=O)(=O)N2CCC(C(=O)N3CCc4ccccc4C3)CC2)cc1Cl,-13.0,-4.63*,-1.0,-5.4
O=C(CN(C(=O)CSc1nc2ccccc2o1)c1ccccc1)NC1CCCCC1,-8.0,-2.95*,·,·
CC(C)COc1ccc(CSCCNC(=S)Nc2ccccc2)cc1,-14.0,-4.1*,-11.3,-12.6
CCOc1ccc(Cl)cc1S(=O)(=O)N1CCN(c2ccc(F)cc2)CC1,-18.0,-3.67*,-0.3,17.1
c1ccc2sc(N3CCOCC3)nc2c1,6.0,0.8,·,·
